Values joined by “and” are separate entries in the source; they are usually repeats but may differ in a detail not shown here. Equal entries are not always repeated. The panel holds about 79,000 compounds, 15% with a hit somewhere; the sample as a whole holds those more often. Active and inactive are the calls of the source. Cut-off read from the data, not from the text of the source: active = growth inhibition above about 70%; inactive = the rest.
Experiments:
[1] = NCI Yeast Anticancer Drug Screen. Data for the rad50 strain (AID 155);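 note: 0% = growth of vehicle-only cultures of the same strain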; conditions: S. cerevisiae rad50 strain growth inhibition, stronger effect = higher value
Method in brief: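 Yeast carrying a defined DNA repair defect were exposed to test compounds, and growth was compared with vehicle-treated controls to give percent inhibition.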

[2] = NCI Yeast Anticancer Drug Screen. Data for the mec2-1 strain (AID 157); conditions: S. cerevisiae mec2-1 strain, stronger effect = higher value
Method in brief: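 mec2-1 yeast strain, carrying an alteration in DNA damage repair or cell cycle control, was exposed to compounds; growth inhibition was measured relative to vehicle-treated controls.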

[3] = NCI Yeast Anticancer Drug Screen. Data for the sgs1 mgt1 strain (AID 161);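 note: 0% = growth of cultures given vehicle only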; conditions: S. cerevisiae sgs1 mgt1 strain, stronger effect = higher value
Method in brief: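 Growth of a repair-deficient yeast mutant was monitored after compound treatment and expressed as inhibition relative to vehicle-treated cultures.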

[4] = NCI Yeast Anticancer Drug Screen. Data for the cln2 rad14 strain (AID 165);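 note: 0% = growth equal to vehicle treated cultures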; conditions: S. cerevisiae cln2 rad14 strain, stronger effect = higher value
Method in brief: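 Yeast carrying cln2 and rad14 alterations (cell cycle control and DNA damage repair) were exposed to compounds. Growth inhibition was measured against vehicle-treated controls.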

[5] = NCI Yeast Anticancer Drug Screen. Data for the bub3 strain (AID 167); conditions: S. cerevisiae bub3 mutant strain, stronger effect = higher value
Method in brief: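 Compounds were applied to a genetically altered yeast strain carrying a cell-cycle control defect. Growth inhibition was scored against vehicle-treated controls.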

[6] = NCI Yeast Anticancer Drug Screen. Data for the mlh1 rad18 strain (AID 175); conditions: S. cerevisiae mlh1 rad18 strain growth inhibition, stronger effect = higher value
Method in brief: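 Growth inhibition of the yeast strain was measured after compound exposure and expressed relative to vehicle-treated controls. The strain carries defined defects in DNA damage repair.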

[7] = at 5.0 µM (retest, dose inferred, filed as 0.5)
[8] = at 50.0 µM (retest, dose inferred, filed as 5.0)

Measured: growth inhibition

[Au+].c1c[n-]cn1.c1ccc([PH+](c2ccccc2)c2ccccc2)cc1
active: [1]; [7] 99% | [1]; [8] 98% | [1]; at 50.0 µM 97.9% | [2]; [7] 99% | [2]; [8] 98% | [2]; at 50.0 µM 98% | [3]; [7] 99% | [3]; [8] 98% | [3]; at 50.0 µM 96.2% | [4]; [7] 98% | [4]; [8] 97% | [4]; at 50.0 µM 93.6% | [5]; [7] 98% | [5]; [8] 98% | [5]; at 50.0 µM 97.2% | [6]; [7] 99% | [6]; [8] 98% | [6]; at 50.0 µM 97.7%

Cc1cc(O)c2c(c1)C(=O)C13C(=C2O)C(=O)C2C(O)C1C1C(O)C3C(=O)C3=C(O)c4c(O)cc(C)cc4C(=O)C321 (centres undefined)
active: [2]; at 50.0 µM 76.2% | [3]; at 50.0 µM 79.5% | [5]; [7] 88% | [5]; [8] 70% | [5]; at 50.0 µM 80.2%
inactive: [1]; [7] 18% | [1]; [8] 44% | [1]; at 50.0 µM 69.7% | [2]; [7] 57% | [2]; [8] 46% | [3]; [7] 40% | [3]; [8] 48% | [4]; [7] 64% | [4]; [8] 47% | [4]; at 50.0 µM 60.1% | [6]; [7] 34% | [6]; [8] 42% | [6]; at 50.0 µM 69%

Nc1nc(N)c(-c2ccc(Cl)c(Cl)c2)c(CCc2ccc(CNC(=O)Nc3ccc(S(=O)(=O)F)cc3)cc2)n1
inactive: [1]; [7] 4% | [1]; [8] 28% | [1]; at 50.0 µM 56.8% | [2]; [7] 0% | [2]; [8] 19% | [2]; at 50.0 µM 34% | [3]; [7] -4% | [3]; [8] 35% | [4]; [7] 1% | [4]; [8] 40% | [4]; at 50.0 µM 25.8% | [5]; [7] -1% | [5]; [8] 25% | [5]; at 50.0 µM 25% | [6]; [7] 4%
active: [3]; at 50.0 µM 79.8% | [6]; [8] 82% | [6]; at 50.0 µM 84.7%

ClCCN(CCCl)CCN1c2ccccc2Sc2ccc(Cl)cc21
inactive: [1]; [7] 0% | [1]; [8] 69% | [2]; [7] 1% | [3]; [7] 0% | [4]; [7] -1% | [4]; [8] 49% | [5]; [7] -2% | [6]; [7] 3%
active: [1]; at 50.0 µM 99% | [2]; [8] 75% | [2]; at 50.0 µM 96.2% | [3]; [8] 97% | [3]; at 50.0 µM 99.5% | [4]; at 50.0 µM 98.5% | [5]; [8] 80% | [5]; at 50.0 µM 97.1% | [6]; [8] 95% | [6]; at 50.0 µM 98.9%

CC(C)CCCC(C)CCC1C(=O)NC(=O)NC1=O (centres undefined)
inactive: [1]; [7] 6% | [1]; [8] 23% | [1]; at 50.0 µM -6.75% and 8.2% | [2]; [7] -17% | [2]; [8] 4% | [2]; at 50.0 µM -0.5% and -2.3% | [3]; [7] -6% | [3]; [8] 21% | [3]; at 50.0 µM -8.05% and 38.9% | [4]; [7] -1% | [4]; [8] 3% | [4]; at 50.0 µM -31.1% and -44.4% | [5]; [7] -3% | [5]; [8] -3% | [5]; at 50.0 µM -5.55% and -18.1% | [6]; [7] 13% | [6]; [8] 48% | [6]; at 50.0 µM 2.7% and -0.7%

C=CCC[CH2][Sn]([c]1ccccc1)([c]1ccccc1)[c]1ccccc1
active: [1]; [7] 98% | [1]; [8] 93% | [1]; at 50.0 µM 99.5% | [2]; [7] 99% | [2]; [8] 98% | [2]; at 50.0 µM 99.5% | [3]; [7] 99% | [3]; [8] 98% | [3]; at 50.0 µM 99.4% | [4]; [7] 98% | [4]; [8] 96% | [4]; at 50.0 µM 98.2% | [5]; [7] 97% | [5]; [8] 97% | [5]; at 50.0 µM 99% | [6]; [7] 99% | [6]; [8] 97% | [6]; at 50.0 µM 99.4%

CCC[CH2][Sn]([CH2]CCC)([S]C1=NCCS1)[S]C1=NCCS1
active: [1]; [7] 96% | [1]; [8] 96% | [1]; at 50.0 µM 90.7% | [2]; [7] 97% | [2]; [8] 97% | [2]; at 50.0 µM 90.7% | [3]; [7] 97% | [3]; [8] 97% | [3]; at 50.0 µM 90.9% | [4]; [7] 95% | [4]; [8] 95% | [4]; at 50.0 µM 89.7% | [5]; [7] 95% | [5]; [8] 95% | [5]; at 50.0 µM 88.3% | [6]; [7] 96% | [6]; [8] 96% | [6]; at 50.0 µM 86.5%

Cn1c(=O)c2[nH]cnc2n(C)c1=O.[CH2-]C(Cc1cccc2cc(C(=O)O)c(=O)oc12)OC.[Hg+2].[OH-] (centres undefined)
inactive: [1]; [7] 1% | [1]; [8] 6% | [1]; at 50.0 µM 46% | [2]; [7] -3% | [2]; [8] 14% | [3]; [7] -6% | [3]; [8] 21% | [4]; [7] 25% | [4]; [8] -29% | [5]; [7] -20% | [5]; [8] -16% | [6]; [7] -7% | [6]; [8] 17%
active: [2]; at 50.0 µM 96.7% | [3]; at 50.0 µM 93.5% | [4]; at 50.0 µM 93.2% | [5]; at 50.0 µM 96.8% | [6]; at 50.0 µM 98.3%

Reference: PubChem BioAssay (NCI)
